Measured values taken from PubChem BioAssay (EPA / NIEHS).
Records with an inconclusive call do not appear. Calls of active or inactive are those of the source. How the source made its calls, unless noted: active means hit-call score of the fitted dose curve at least 0.9, where 1 is the maximum; inactive means score below 0.9.

Experiments:
[1] = ACEA_ER_80hr: ACEA Biosciences xCELLigence Real-Time Cell Analysis on Estrogen Receptor Agonism for Proliferation (AID 2282667; active means hit-call score of the fitted dose curve at least 0.9, where 1 is the maximum); settings: T47D proliferation, impedance (xCELLigence), 80 h
Outline: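 Impedance readout (RT-CES) of T47D proliferation at 80 h post-dose; gain of signal vs DMSO baseline. Compounds: 8 conc, 1:4 serial, top 100 uM final, ≤0.5% DMSO; biological duplicate.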

[2] = ATG_CRE_CIS: Attagene CIS-FACTORIAL HepG2 Assay for human cAMP Responsive Element (CRE) binding protein 3 (AID 2282926); settings: HepG2 CRE cis-reporter, Attagene multiplexed mRNA; actives raise or lower the signal
Outline: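 Readout: fluorescently labelled reporter transcripts resolved by capillary electrophoresis after RT-PCR, taken 24 h post-dosing in transfected HepG2. Endogenous transcription factor activity drives each cis-element reporter; gain or loss of signal fitted relative to DMSO control.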

[3] = molecular target: CCAAT/enhancer-binding protein beta (Homo sapiens) (UniProt P17676); assay: ATG_C_EBP_CIS: Attagene CIS-FACTORIAL HepG2 Assay for human CCAAT/Enhancer Binding Protein (C/EBP) beta (AID 2282927); settings: HepG2 Attagene cis-factorial transcription factor reporter; actives raise or lower the signal
Sequence of CCAAT/enhancer-binding protein beta (Homo sapiens) (P17676 whole entry, looked up): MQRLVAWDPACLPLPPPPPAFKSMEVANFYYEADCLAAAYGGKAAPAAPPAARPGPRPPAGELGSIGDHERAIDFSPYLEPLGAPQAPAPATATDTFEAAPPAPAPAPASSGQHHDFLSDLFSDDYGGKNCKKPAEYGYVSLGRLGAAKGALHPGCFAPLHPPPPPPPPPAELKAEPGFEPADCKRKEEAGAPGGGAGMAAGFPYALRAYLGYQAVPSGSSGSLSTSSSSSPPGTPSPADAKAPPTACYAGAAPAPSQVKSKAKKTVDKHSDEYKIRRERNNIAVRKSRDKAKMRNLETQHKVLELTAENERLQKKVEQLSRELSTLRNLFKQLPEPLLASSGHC
Outline: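 Endogenous transcription factor activity in human liver HepG2 cells is inferred from induction of a CEBPB-linked reporter mRNA. Exposure lasts 24 h; activity is fitted in both directions relative to DMSO.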

[4] = ATG_CMV_CIS: Attagene CIS-FACTORIAL HepG2 Assay for human CMV (Internal Marker) (AID 2282928); settings: HepG2 CMV promoter reporter, transcription factor profiling; actives raise or lower the signal;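 further: endpoint acts as a background internal control marker rather than a target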
Outline: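 Fluorescence intensity of RT-PCR-derived reporter fragments, resolved by capillary electrophoresis, gives the signal. HepG2 liver cells bearing transfected cis-element reporters were treated 24 h; activity in either direction was fit relative to DMSO-treated controls.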

[5] = ATG_DR4_LXR_CIS: Attagene CIS-FACTORIAL HepG2 Assay for human Liver X Receptor (LXR), DR4 submotif (AID 2282929); settings: HepG2 Attagene DR4 cis-reporter, mRNA transcription; actives raise or lower the signal
Outline: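 Measures endogenous transcription factor activity via a DR4-driven reporter transcript in human HepG2 cells. Compounds incubated 24 h; mRNA quantified by RT-PCR and capillary electrophoresis, analysed as gain or loss of signal versus DMSO.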

[6] = ATG_AP_1_CIS: Attagene CIS-FACTORIAL HepG2 Assay for human Activator Protein 1 (AP-1) (AID 2282931); settings: HepG2 Attagene cis-factorial AP-1 reporter mRNA; actives raise or lower the signal
Outline: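 Bidirectional concentration-response fitting against DMSO controls. Underlying signal: reporter mRNA from cis-promoter constructs in transiently transfected HepG2, measured after 24 h by RT-PCR and capillary electrophoresis.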

[7] = ATG_AP_2_CIS: Attagene CIS-FACTORIAL HepG2 Assay for human Activator Protein 2 (AP-2) (AID 2282932); settings: HepG2 AP-2 cis-reporter, Attagene transcription factor profiling; actives raise or lower the signal
Outline: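 Transiently transfected HepG2 cells are exposed to chemical for 24 h. Reporter transcripts are then measured as fluorescence following RT-PCR and capillary separation, and gain- or loss-of-signal is fitted relative to DMSO.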

[8] = molecular target: Transcription factor E2F1 (Homo sapiens) (UniProt Q01094); assay: ATG_E2F_CIS: Attagene CIS-FACTORIAL HepG2 Assay for human E2F Transcription Factor 1 (AID 2282935); settings: HepG2 Attagene cis-reporter, E2F reporter RNA transcripts; actives raise or lower the signal
Sequence of Transcription factor E2F1 (Homo sapiens) (Q01094 whole entry, looked up): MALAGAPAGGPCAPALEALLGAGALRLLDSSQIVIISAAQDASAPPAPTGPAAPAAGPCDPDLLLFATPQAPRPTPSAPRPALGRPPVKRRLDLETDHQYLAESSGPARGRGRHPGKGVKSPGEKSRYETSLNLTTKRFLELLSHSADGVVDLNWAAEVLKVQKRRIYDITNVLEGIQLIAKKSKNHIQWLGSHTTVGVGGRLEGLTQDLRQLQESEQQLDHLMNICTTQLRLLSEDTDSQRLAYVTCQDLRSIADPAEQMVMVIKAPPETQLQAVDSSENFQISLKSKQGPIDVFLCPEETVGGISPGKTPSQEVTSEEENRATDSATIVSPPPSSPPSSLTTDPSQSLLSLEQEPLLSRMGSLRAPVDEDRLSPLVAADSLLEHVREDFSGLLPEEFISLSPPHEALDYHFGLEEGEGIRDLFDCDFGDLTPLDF
Outline: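 Fluorescent RT-PCR products, digested with HpaI for 2 h at 37 C, are separated by capillary electrophoresis. Source RNA comes from transfected HepG2 cultures treated for 24 h.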

[9] = ATG_E_Box_CIS: Attagene CIS-FACTORIAL HepG2 Assay for human Enhancer Box (E-box) (AID 2282936); settings: HepG2 E-box cis-reporter transcription, actives raise or lower the signal
Outline: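 Fluorescent reporter fragments separated by capillary electrophoresis gave the signal; mRNA came from HepG2 cells transfected with cis-element reporters and treated 24 h. Curves fitted bidirectionally relative to DMSO controls.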

[10] = ATG_M_61_CIS: Attagene CIS-FACTORIAL HepG2 Assay for M61 Transcription Factor (Internal Marker) (AID 2282937); settings: HepG2 Attagene CIS-FACTORIAL M61 internal marker reporter; actives raise or lower the signal
Outline: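 Fluorescence from labelled cDNA fragments, separated by capillary electrophoresis, quantifies reporter induction. HepG2 cells bearing transiently transfected cis-promoter MRTUs were incubated with test chemical for 24 h; DMSO defined baseline for gain/loss fitting.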

[11] = ATG_EGR_CIS: Attagene CIS-FACTORIAL HepG2 Assay for human Early Growth Response 1 (EGR1) (AID 2282938); settings: HepG2 Attagene CIS-FACTORIAL EGR reporter mRNA; actives raise or lower the signal
Outline: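 Cell-based multiplex transcription assay: HepG2 carrying transfected cis-element reporter units, 24 h chemical treatment. Fluorescence from capillary electrophoresis of RT-PCR products gives mRNA levels; fitting is bidirectional relative to DMSO.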

[12] = ATG_M_19_CIS: Attagene CIS-FACTORIAL HepG2 Assay for M19 Transcription Factor (Internal Marker) (AID 2282939); settings: HepG2 Attagene CIS-FACTORIAL M19 internal marker reporter; actives raise or lower the signal
Outline: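 Background-control endpoint from a multiplexed HepG2 reporter panel. Cells carrying cis-regulated reporter constructs are treated 24 h, then reporter transcripts are amplified, fluorescently labelled and sized by capillary electrophoresis. DMSO defines baseline.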

[13] = ATG_ERE_CIS: Attagene CIS-FACTORIAL HepG2 Assay for Estrogen Response Element (ERE) (AID 2282940); settings: HepG2 ERE cis-reporter, Attagene RNA transcript; actives raise or lower the signal
Outline: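 Cells used were human hepatoma HepG2, transfected with multiple reporter transcription units under cis-regulatory promoters. Reporter mRNA, read 24 h post-dosing via fluorescent RT-PCR products on capillary electrophoresis, was fitted bidirectionally relative to DMSO.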

[14] = ATG_Ets_CIS: Attagene CIS-FACTORIAL HepG2 Assay for human Erythroblast Transformation Specific (ETS) (AID 2282941); settings: HepG2 ETS cis-reporter transcription, actives raise or lower the signal
Outline: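 Multiplexed reporter transcript profiling: HepG2, 24 h treatment, total RNA to cDNA, PCR, 6-FAM labelling, HpaI cut, capillary electrophoresis. Gain- or loss-of-signal fitted against DMSO.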

[15] = molecular target: Hepatocyte nuclear factor 3-beta (Homo sapiens) (UniProt Q9Y261); assay: ATG_FoxA2_CIS: Attagene CIS-FACTORIAL HepG2 Assay for human Forkhead box A2 (FOXA2) (AID 2282942); settings: HepG2 cis-reporter transcription factor activity, 24 h; actives raise or lower the signal
Sequence of Hepatocyte nuclear factor 3-beta (Homo sapiens) (Q9Y261 whole entry, looked up): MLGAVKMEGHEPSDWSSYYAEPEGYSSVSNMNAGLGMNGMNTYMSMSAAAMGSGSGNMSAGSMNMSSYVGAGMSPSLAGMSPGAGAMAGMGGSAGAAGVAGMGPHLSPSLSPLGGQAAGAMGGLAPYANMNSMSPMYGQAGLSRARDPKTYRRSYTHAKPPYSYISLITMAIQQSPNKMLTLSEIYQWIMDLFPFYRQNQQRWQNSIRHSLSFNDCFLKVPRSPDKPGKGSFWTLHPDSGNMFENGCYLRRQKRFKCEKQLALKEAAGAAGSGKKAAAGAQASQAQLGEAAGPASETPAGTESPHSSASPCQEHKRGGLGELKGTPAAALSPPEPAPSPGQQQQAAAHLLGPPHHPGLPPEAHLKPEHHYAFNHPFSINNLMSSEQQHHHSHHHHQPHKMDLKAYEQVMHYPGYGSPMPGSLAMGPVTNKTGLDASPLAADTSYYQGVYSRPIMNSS
Outline: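 In transiently transfected human HepG2 cells, promoter-driven reporter mRNA levels after 24 h chemical exposure are determined via RT-PCR with capillary electrophoresis. DMSO serves as baseline for bidirectional fitting.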

[16] = ATG_FoxO_CIS: Attagene CIS-FACTORIAL HepG2 Assay for human Forkhead box O (FoxO) (AID 2282943); settings: HepG2 Attagene cis-reporter, FoxO element, mRNA; actives raise or lower the signal
Outline: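 HepG2, transient MRTU transfection (cis element, endogenous TFs). Dose 24 h. TriZol RNA → oligo(dT) RT → PCR → 6-FAM primer extension → HpaI cut → CE. Gain/loss vs DMSO.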

[17] = ATG_GATA_CIS: Attagene CIS-FACTORIAL HepG2 Assay for human GATA Binding Protein (AID 2282944); settings: HepG2 GATA cis-element reporter, Attagene multiplex mRNA; actives raise or lower the signal
Outline: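 Endogenous transcription factor activity was captured through cis-promoter-driven reporters in transfected HepG2 cells. After 24 h exposure, reporter transcripts were quantified by RT-PCR with fluorescent capillary electrophoresis, and responses fitted both directions against DMSO.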

[18] = molecular target: Retinoic acid receptor alpha (Homo sapiens) (UniProt P10276); assay: ATG_DR5_RAR_CIS: Attagene CIS-FACTORIAL HepG2 Assay for human Retinoic Acid Receptor Alpha (RARE), DR5 submotif (AID 2282934); settings: HepG2 Attagene cis-factorial RARE DR5 reporter, mRNA; actives raise or lower the signal;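 on AC50: reporter responds to endogenous RAR alpha beta and gamma in HepG2 not RARA alone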
Sequence of Retinoic acid receptor alpha (Homo sapiens) (P10276 whole entry, looked up): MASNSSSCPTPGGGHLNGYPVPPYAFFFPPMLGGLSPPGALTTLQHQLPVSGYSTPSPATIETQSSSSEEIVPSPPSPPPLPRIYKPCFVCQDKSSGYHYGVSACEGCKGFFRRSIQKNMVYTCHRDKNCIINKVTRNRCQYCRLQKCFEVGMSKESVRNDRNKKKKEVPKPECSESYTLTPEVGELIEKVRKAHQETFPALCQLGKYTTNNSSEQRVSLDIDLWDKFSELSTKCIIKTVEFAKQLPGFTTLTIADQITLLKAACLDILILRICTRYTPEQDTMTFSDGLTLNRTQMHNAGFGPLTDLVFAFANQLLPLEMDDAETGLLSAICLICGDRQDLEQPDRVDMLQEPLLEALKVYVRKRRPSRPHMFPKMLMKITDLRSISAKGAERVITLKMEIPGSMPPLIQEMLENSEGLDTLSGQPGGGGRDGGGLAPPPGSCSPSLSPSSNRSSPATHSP
Outline: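 Transient MRTU transfection of HepG2; 24 h compound treatment; TriZol RNA, oligo(dT) RT, PCR, FAM labelling, capillary electrophoresis. Bidirectional fit vs DMSO. Endogenous TF activity at DR5 RARE.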

[19] = molecular target: Aryl hydrocarbon receptor (Homo sapiens) (UniProt P35869); assay: ATG_Ahr_CIS: Attagene CIS-FACTORIAL HepG2 Assay for human Aryl Hydrocarbon Receptor (Ahr) (AID 2282930); settings: HepG2 AhR cis-factorial reporter transcription; actives raise or lower the signal
Sequence of Aryl hydrocarbon receptor (Homo sapiens) (P35869 whole entry, looked up): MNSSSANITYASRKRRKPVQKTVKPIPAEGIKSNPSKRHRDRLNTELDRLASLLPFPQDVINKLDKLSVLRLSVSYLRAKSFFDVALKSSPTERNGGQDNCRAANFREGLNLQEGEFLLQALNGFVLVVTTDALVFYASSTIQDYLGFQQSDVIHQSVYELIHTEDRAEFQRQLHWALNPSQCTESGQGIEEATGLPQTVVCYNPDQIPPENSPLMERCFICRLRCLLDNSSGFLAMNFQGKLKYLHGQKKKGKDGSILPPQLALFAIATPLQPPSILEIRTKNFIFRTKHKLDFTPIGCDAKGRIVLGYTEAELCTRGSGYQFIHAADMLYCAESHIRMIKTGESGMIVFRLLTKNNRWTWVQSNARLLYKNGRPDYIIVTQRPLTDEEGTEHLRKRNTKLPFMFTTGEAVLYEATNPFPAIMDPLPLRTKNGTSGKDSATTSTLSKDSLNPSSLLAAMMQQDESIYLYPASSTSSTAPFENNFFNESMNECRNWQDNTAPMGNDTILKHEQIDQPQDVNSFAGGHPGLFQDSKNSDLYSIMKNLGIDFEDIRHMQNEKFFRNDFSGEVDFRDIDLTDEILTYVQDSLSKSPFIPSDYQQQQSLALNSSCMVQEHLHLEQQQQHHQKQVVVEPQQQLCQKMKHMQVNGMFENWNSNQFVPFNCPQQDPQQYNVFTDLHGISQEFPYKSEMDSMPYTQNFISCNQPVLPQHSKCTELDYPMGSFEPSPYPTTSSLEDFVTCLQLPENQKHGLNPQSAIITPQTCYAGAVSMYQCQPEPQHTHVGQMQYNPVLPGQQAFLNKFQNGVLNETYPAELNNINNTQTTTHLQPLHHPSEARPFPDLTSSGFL
Outline: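 Transient MRTU transfection of HepG2 → 24 h compound exposure → total RNA, oligo(dT) RT → PCR, 6-FAM extension, HpaI cut → CE fluorescence. DMSO = baseline; bidirectional curve fit.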

[20] = ATG_BRE_CIS: Attagene CIS-FACTORIAL HepG2 Assay for human Bone Morphogenetic Protein (BMP) Response Element (BRE) (AID 2282933); settings: HepG2 BMP response element reporter, Attagene transcription factor profiling; actives raise or lower the signal
Outline: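 Endogenous transcription factor activity at a BMP response element was monitored in transfected HepG2 cells 24 h after dosing. Fluorescent RT-PCR products were resolved by capillary electrophoresis, and activity was fitted in both directions versus DMSO.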

Measured: AC50

CC12CCC(CC1)C(C)(C)O2
not listed: [18] | [19] | [20]
inactive: all other assays above

CCCCC(C=O)CC (centres undefined)
not listed: [7] | [19] | [20]
inactive: all other assays above

C=C[C@@]1(C)CC(=O)[C@]2(O)[C@@]3(C)[C@@H](O)CCC(C)(C)[C@@H]3[C@H](O)[C@H](OC(C)=O)[C@@]2(C)O1
active: [1] 2.59 µM | [2] 3.45 µM | [4] 0.476 µM | [18] 3.81 µM | [13] 0.895 µM
not listed: [5]
inactive: all other assays above

Oc1ccc(-c2ccccc2)c(Cl)c1
active: [1] 10.5 µM | [2] 33.4 µM | [4] 43.1 µM | [6] 60.2 µM | [20] 33.4 µM | [11] 53.9 µM | [13] 9.09 µM
not listed: [5] | [7] | [14] | [18]
inactive: all other assays above

CC(=O)OCC=C(C)C
not listed: [6] | [14] | [19]
inactive: all other assays above

CC1=CCC2CC1C2(C)C (centres undefined)
not listed: [7] | [10] | [19]
inactive: all other assays above

COc1nccnc1CC(C)C
not listed: [5] | [10]
inactive: all other assays above

CC1=CCC(C(C)C)C=C1 (centres undefined)
not listed: [5] | [18]
inactive: all other assays above
